Laboratory results: ChEMBL document CHEMBL4513216, “Probing the Open Global Health Chemical Diversity Library for Multistage-Active Starting Points for Next-Generation Antimalarials” (ACS Infect Dis, 2020)
In all, about 65,000 compounds went through this assay and about 2,100 (3.2%) showed an effect of 50% or more. The median lay at about -52%. Only a selection was taken, and strong results are over-represented in it overall.

System: Plasmodium falciparum
Test: Screen against P. falciparum Asexual Blood Stage (ABS), at 5uM
Type: functional, Dd2
Details: tested at 5 uM

Row | SMILES | INHIBITION
1 | Cn1nc(C2CCCNC2)c2c(C(=O)NC3CC3)cc(C3CC3)nc21 (centres undefined) | -98.6%
2 | Cc1nc(N2CCOCC2)nc2c1CN(C(=O)C(C)C)CC2 | 56.2%
3 | CC(C)(C)c1nccc(N2CCC(OCCN3CCCCC3)C2)n1 (centres undefined) | 62.5%
4 | CN(C)C1(CNC(=O)C2CCCN2Cc2ccc(F)cc2)CCOCC1 (centres undefined) | 68.7%
5 | Cc1oc(-c2ccco2)nc1CN1CCCC(Cn2cncn2)C1 (centres undefined) | 56.4%
6 | O=C1N(Cc2ccc(F)c(F)c2)CCCC12CCN(C1CCCC1)C2 (centres undefined) | 68.1%
7 | Cc1nccn1CCC1CCCCN1Cc1ccc2c(c1)OCCO2 (centres undefined) | 46.4%
8 | COCC(=O)NCC1CCCN(Cc2cc3ccccc3[nH]2)C1 (centres undefined) | -18.1%
9 | Cn1cc(CN(Cc2ccccn2)Cc2ccccc2Cl)cn1 | -31.1%
10 | O=C([C@@H]1CCO[C@@H]2CCN(Cc3cccs3)C[C@H]21)N1CCCCO1 | -36.6%
11 | O=C(Cn1nc(-c2ccc(F)cc2)oc1=O)NCc1ccc(F)cc1 | -11.2%
12 | Cc1cnc(NC(C)Cc2cccnc2)nc1N(C)C (centres undefined) | 5.71%
13 | CNCC(=O)N1CCCC1c1cncc(Oc2ccc(F)cc2)n1 (centres undefined) | 69.8%
14 | Cc1c(C)n(Cc2ccccn2)c2nc3c(c(N)c12)CCCCCC3 | 60.3%
15 | Cn1ccnc1NC[C@@H]1CCC[C@@H]2CN(CC3CC3)C[C@@H]21 | -46.7%
16 | CC(O)CN1CCc2[nH]nc(C(c3ccccc3)c3ccccc3)c2C1 (centres undefined) | 42.3%
17 | O=C1NCC2(CCCN(CCc3ccccc3)C2)Oc2ccccc21 (centres undefined) | 51.7%
18 | CCC(C(=O)N1CCS(=O)(=O)CC1)n1cccn1 (centres undefined) | -77.5%
19 | CN1CCCC(Cc2cncc(C(=O)N3CCOCC3)c2)C1 (centres undefined) | -133%
20 | Cc1[nH]ncc1C(=O)N1CCCN(Cc2nccn2C(C)C)CC1 | 11.1%
21 | Cn1c(CN2CCCCCC2)cc(=O)c(O)c1CN1CCCC1 | 60.2%
22 | CN(Cc1cnc2ccccc2c1)C(=O)C(c1ccccc1F)N(C)C (centres undefined) | 64.4%

Row | SMILES | INHIBITION
23 | Cc1cc(C(=O)N2CC[C@@]3(O)CCN(S(C)(=O)=O)C[C@H]3C2)c(C)n1C | -156%
24 | Cn1cc(CN2CCCN(C(=O)c3cc(Cl)cn3C)CC2)cn1 | -7.21%
25 | Cc1c(C)n(CC(O)CN2CCCCCC2)c2c(Cl)cccc12 (centres undefined) | 51.6%
26 | Cc1nccn1-c1ccc(N2CCC(N[C@H](C)C(C)C)CC2)cc1 | -49.6%
27 | Nc1cc(-c2cccs2)nn(CC(=O)N2CCc3ccccc32)c1=O | -13.9%
28 | CCn1cc2c(n1)CN(Cc1ccc(C)o1)CC2COCC1CC1 (centres undefined) | -68.6%
29 | CC1CCCN1Cc1cccc(C(=O)Nc2ccc3c(c2)CCC3=O)c1 (centres undefined) | 30.1%
30 | CCc1ccccc1Nc1noc2c1CN(C(=O)c1ccn(C)n1)CC2 | -63.2%
31 | CCn1cc2c(n1)CN(Cc1cnn(C)c1)CC2COCC1CC1 (centres undefined) | -28.3%
32 | CC(C)Cc1cc(-c2cc(-c3ccc[nH]3)nc(N)c2C#N)n[nH]1 | 61.3%
33 | CC(NCc1cnc(N2CCOCC2)nc1)c1ccc(Cl)s1 (centres undefined) | -25.9%
34 | CC(C)N1CCC(CNCc2c[nH]nc2C(C)(C)C)C1 (centres undefined) | -90.2%
35 | C=C/C=c1\c(=C/C)oc2c(NCc3ccccc3)nc(C)nc12 | 3.94%
36 | Cc1ccc(NC2CCN(C(=O)c3ccc(C)o3)CC2)nn1 | 53.6%
37 | Fc1ccc(CN2CCCC3(COCCN(Cc4c[nH]nn4)C3)C2)cc1 (centres undefined) | 61.7%
38 | COc1cc(CNCCc2cnn(C)c2)cc2c1OCO2 | -26.5%
39 | Cn1cncc1CN1CCCC1c1cncc(Oc2ccc(F)cc2)n1 (centres undefined) | -32.7%
40 | COc1ncccc1CN1CCC2(CC1)CN(c1ccccn1)CCO2 | 56.5%
41 | CCn1cc(CNC(=O)CC(C)C)cn1 | -153%
42 | COc1cccc(CN2CCCC2c2cncc(Nc3nncs3)n2)c1 (centres undefined) | -8.54%
43 | CC(O)CN1CCC(CNCc2cccc(C(N)=O)c2)CC1 (centres undefined) | -73.1%
44 | Cc1nn(CCO)c(C)c1CNC1CCCCc2ccccc21 (centres undefined) | -4.05%

Row | SMILES | INHIBITION
45 | CCc1cnc(C)nc1NCCN1CCC(O)CC1 | -27.7%
46 | CC(NC(=O)NCCCn1cncn1)c1ccncc1 (centres undefined) | -85.1%
47 | CCC(=O)N1CC[C@H]2[C@H](C[C@@H](Cn3cccn3)N2c2nccs2)C1 | -13.4%
48 | Cc1csc(N2CCN(C(=O)C3(C#N)CCCC3)CC2)n1 | -111%
49 | CN(CC(=O)Nc1cnn(-c2ccccc2S(C)(=O)=O)c1)C1CC1 | -85.55%
50 | CCOC1CCC2(CCN(C(=O)c3csnn3)CC2)c2ccccc21 (centres undefined) | -79.6%
51 | CC(C)NC(=O)C1CN(C(=O)N(C)C)CC12CCOCC2 (centres undefined) | -145%
52 | CC(=O)N1CCCC1c1cccc(Cc2ccccc2F)n1 (centres undefined) | -89.4%
53 | COC1CCN(CCNC(=O)NC(C)c2cccc(Cl)c2)CC1 (centres undefined) | 23.9%
54 | COCCNC(=O)C1(Cc2ccccc2-c2ccncc2)CCOCC1 | -10.1%
55 | CCCC1CCCN(Cc2csc(-c3cnn(C)c3)n2)CC1 (centres undefined) | 54.1%
56 | CN(C)S(=O)(=O)N1CCCC(c2cccc(Cc3ccc(F)cc3)n2)C1 (centres undefined) | -107%
57 | COc1ccccc1OCC(=O)NS(=O)(=O)c1ccc(Br)s1 | -26.8%
58 | Cc1ccc(-c2noc(CN3CCC(N4CCNC4=O)CC3)n2)cc1 | -63.1%
59 | CC1CN(Cc2ccccc2Cn2cccn2)CCN1C (centres undefined) | 48.4%
60 | CCCc1ncc(C(=O)N2CCOc3ncccc32)s1 | -13.4%
61 | O=C(CCN1CCCO1)N1CC[C@@H](c2ccc3ccccc3c2)[C@H](O)C1 | 15.7%
62 | Cc1cnn(C2CCCN(C(=O)c3ccccc3-n3cnnn3)C2)c1 (centres undefined) | -52.2%
63 | CCc1cnc(N)nc1NCCn1cc(Cl)cn1 | 55.4%
64 | Cc1cc(C)c2cc(CNCc3cccnc3)c3nn(C)c(=O)n3c2c1 | 31.5%
65 | COc1cc(N2C[C@@H]3COC[C@]3(COc3ncccc3F)C2)ncn1 | -25.8%
66 | CCN1CCc2cc(-c3cncn3CCNC3CCS(=O)(=O)C3)ccc21 (centres undefined) | 3.68%

Row | SMILES | INHIBITION
67 | COc1ccc(F)c(CN2CCCC(O)(CNCc3ccon3)C2=O)c1 (centres undefined) | -19%
68 | CCS(=O)(=O)N1CCC2(CC1)CN(CC1CCOC1)c1ccccc12 (centres undefined) | 23.6%
69 | Cc1nn(CC(C)C)c(N(C)C)c1CNCc1cccc2c1OCO2 | 29.4%
70 | CN1CCC(NCC2(O)CCCN(Cc3ccccc3F)C2=O)CC1 (centres undefined) | 7.93%
71 | COCCN1CCC2(CC1)CC(NC(=O)C(C)C)c1ccccc1O2 (centres undefined) | -12.4%
72 | O=C(N1CCCCC1)N1CCN(CC(O)c2ccccc2)CC1 (centres undefined) | -4.34%
73 | Cc1ccc(C)c(S(=O)(=O)N2CCN(C)C3(CCC(=O)N(C)CC3)C2)c1 (centres undefined) | -107%
74 | CC(C)C(=O)N1CCC2(CCN2CC2CC2)C1 (centres undefined) | -74.5%
75 | COc1cc(CNc2cc(-c3nncn3C)ccn2)cc(OC)c1OC | -52.4%
76 | CC(C)Oc1ccccc1OCCN1C(=O)CCNC1=O | -16.4%
77 | Fc1cccc(CNCC2OCCc3cn(CC4CCOCC4)nc32)c1 (centres undefined) | 17.8%
78 | CC1=C(c2ccc(Cl)cc2)S(=O)(=O)N=C1N1CCc2ccccc21 | -35.6%
79 | CS(=O)(=O)N1CCC2(CC1)CC(NCC1CC1)c1ccccc12 (centres undefined) | 48.3%
80 | c1ccc(Cc2noc(CCNC3CCOC4(CCOCC4)C3)n2)cc1 (centres undefined) | -43.3%
81 | Cc1cc(C)c(CNC(=O)c2ccc3c(c2)CCC3)c(=O)[nH]1 | -48.6%
82 | O=C1CO[C@@H]2CN(CC3CC3)C[C@H]2N1Cc1cccc(F)c1 | -55%
83 | COCCN1CCc2cc(C(=O)NC(C)C)c(NCC3CC3)nc2CC1 | 33.6%
84 | Cc1cc(C2CCCN(CC(=O)N3CCc4ccccc43)C2)n[nH]1 (centres undefined) | -81.5%
85 | CCCc1nc(C)c(C(=O)NCCn2nc3ccccn3c2=O)s1 | -201%
86 | CN(C)CC(C)(C)Cn1cnc(-c2ccccc2)c1-c1ncc[nH]1 | -81.8%
87 | CC(C)c1cncnc1-c1cc(F)cc2c1OC(CN)C2 (centres undefined) | 29.4%
88 | CS(=O)(=O)N1CC[C@H]2O[C@H](C(=O)NCCc3ccccn3)CC[C@H]21 | -48.2%

Row | SMILES | INHIBITION
89 | CC(C)c1nc(N2CCC(N3CCCCCC3)CC2)c2cnn(C)c2n1 | 51.9%
90 | CN(C)CC1CSCCCN1S(=O)(=O)c1ccc(C(F)(F)F)cc1 (centres undefined) | 60.7%
91 | CCc1nc(C2CCCN2CCCSC)no1 (centres undefined) | 42.3%
92 | c1cc(-c2cnccn2)cc(-c2ccn(CCN3CCCCC3)n2)c1 | 43.8%
93 | Cc1cccc(C(CNC(=O)NCc2cc[nH]n2)N2CCOCC2)c1 (centres undefined) | 53%
94 | COc1ccc(S(=O)(=O)N2CCC[C@@H]3CN(C(=O)C4CC4)C[C@@H]32)cc1 | -95.9%
95 | CCOC(=O)N1CCN(c2nc(CCN)nc3sc(C)c(C)c23)CC1 | 66.1%
96 | c1cncc(C[C@@H]2CC[C@H](CN3CCCOCC3)O2)c1 | -54%
97 | CN(CCOCC(F)(F)F)CC1CCN(CCO)CC1 | 19.4%
98 | Cc1n[nH]cc1CNCC1(c2ccccc2Cl)CCOCC1 | 57.1%
99 | CC(C)(C)c1ccc(S(=O)(=O)CCN2CCNC(=O)CC2)cc1 | -97.7%
100 | N#Cc1ccc(CNCCS(=O)(=O)N2CCc3ccccc32)cc1 | -57.5%
101 | COc1c(CNCc2ccc(Cn3cccn3)cc2)c(C)nn1C | 14.8%
102 | CCc1nc(NCCc2c(C)nn(CC)c2C)c2cnn(C)c2n1 | -95.2%
103 | CCN1C[C@@H]2[C@@H](OC)CCN(S(=O)(=O)c3ccccc3)[C@@H]2C1 | 33.8%
104 | CCC(N)C(=O)N1CCC(OCc2ccc(Cl)c(Cl)c2)CC1 (centres undefined) | 65.5%
105 | O=C(NCc1ccncc1)Nc1cc(C(F)(F)F)c[nH]c1=O | -57.7%
106 | CC(=O)N1CCN(CCNS(=O)(=O)c2cccc(F)c2)CC1 | -72.6%
107 | CN1CCNCC(Cc2cnc3ccccc3c2)C1 (centres undefined) | -67.9%
108 | CN(C)c1ccc(NC(=O)NCC2CCOC2)cn1 (centres undefined) | 33.3%
109 | Cc1cccc(CO[C@@H]2CO[C@@]3(CCN(S(=O)(=O)N(C)C)C3)C2)n1 | -44.7%
